Drawing on the supplement of paper PMC9399229, this text covers relative cell viability for 47 compounds.

Molecules are shown by their SMILES. Where a name gives a salt, the structure may show the parent alone. ± gives the standard deviation of the averaged measurements. Whole data set: some 1,900 compounds, median “relative cell viability (CellTiter-Glo), compound alone” near 1, cut for the lowest 2% near 0.16. Only a selection was taken, and the lowest values are over-represented in it overall.

This assay relates to Hep3B. Kind of assay: relative cell viability (CellTiter-Glo), compound alone (fraction); higher = more viable cells (less growth inhibition). The conditions noted are these: cabozantinib 0 µM; 4 days. For orientation: In ATP-based viability assays light output follows the ATP content of the culture.
With `C/C(=N\NC(=O)c1cccc(S(=O)(=O)N2CCOCC2)c1)c1cc(Cl)ccc1O`, the relative cell viability is 1.08 ± 0.014. In the case of `COc1ccc(S(=O)(=O)N(C(C)=O)c2ccccc2/C=C/c2cc[n+]([O-])cc2)cc1` it was 0.855 ± 0.05.

As for `NC[C@@](O)(c1ccc(Cl)cc1)c1ccc(-c2cn[nH]c2)cc1`, the relative cell viability came to 0.23 ± 0.029. As for `COc1c(C)cnc(Cn2cnc3c(Cl)nc(N)nc32)c1C`, the figure is 0.19 ± 0.017; as for `O=C(Cc1cccc(OC(F)(F)F)c1)Nc1ccc(CCCCc2nnc(NC(=O)Cc3ccccn3)s2)nn1`, 1.04 ± 0.35; as for `O=C1NC(=O)C(c2cnc3ccccn23)=C1c1cn2c3c(cc(F)cc13)CN(C(=O)N1CCCCC1)CC2`, 1.28 ± 0.1. In the case of `COc1ccccc1S(=O)(=O)Nc1ccc2c(c1)CN(C)C(=O)N2` it was 0.881 ± 0.091. In the case of `Cc1ncc(CCCN(C)C)cc1Nc1ncc2c(n1)-c1ccc(C(F)(F)F)cc1NC(=S)C2` it was 0.81 ± 0.023; in that of `CNc1nc(Nc2cnn([C@H]3CCN(C4COC4)C[C@@H]3F)c2Cl)ncc1C(F)(F)F`, 1.14 ± 0.02. The compound `Clc1ccc(C2(c3ccc(-c4cn[nH]c4)cc3)CCNCC2)cc1` yielded a relative cell viability of 0.972 ± 0.2. In the case of `CC1=C(C(=O)OC2CCCCC2)C(c2ccc([N+](=O)[O-])cc2)C2=C(CC(C)(C)CC2=O)N1` (configuration not stated) it was 1.19 ± 0.022; in that of `COC(=O)C1=CO[C@@H](O[C@@H]2O[C@H](CO)[C@@H](O)[C@H](O)[C@H]2O)[C@@H]2C(CO)=CC[C@H]12` [Geniposide], 1.11 ± 0.078. In the case of `COc1ccc(NS(=O)(=O)c2sc3ccc(Cl)cc3c2C)cc1N1CCNCC1` it was 0.974 ± 0.19; in that of `CCNC(=O)C#Cc1ccc2c(C(=Nc3ccc(CN(C)C)cc3)c3ccccc3)c(O)[nH]c2c1`, 0.278 ± 0.007. As for `CCOC(=O)CCNc1cc(N2CCc3ccccc3CC2)nc(-c2ccccn2)n1`, the figure is 0.742 ± 0.084; as for `Cc1cc(OCc2nnc(SC3CCCC3)n2-c2cccnc2)ccc1-c1ccc(S(C)(=O)=O)cc1`, 1.07 ± 0.024; as for `CCOC(=O)Nc1cc(-c2ccc(C)c(NS(C)(=O)=O)c2)nn2c(C)nnc12` [Bromosporine], 0.851 ± 0.044. For `CCc1c(O)cc(O)c(C(=O)c2ccc(OCCN3CCOCC3)c(OC)c2)c1CC(=O)N(CCOC)CCOC`, the relative cell viability stood at 0.48 ± 0.01. In the case of `COC(=O)C[C@H](NC(=O)[C@H](C)NC(=O)[C@@H](NC(=O)OCc1ccccc1)C(C)C)C(=O)CF` it was 1 ± 0.094; in that of `NC(=O)c1cccc2[nH]c(-c3ccc(C4CCCN4)cc3F)nc12` (configuration not stated), 0.981 ± 0.079. The compound `NC1=N[C@@](c2cccc(-c3cncnc3)c2)(c2ccnc(C(F)F)c2)c2cccc(F)c21` displayed a relative cell viability of 1.34 ± 0.037. As for `COc1cccc2c1C(=O)c1c(O)c3c(c(O)c1C2=O)C[C@@](O)(C(=O)CO)C[C@@H]3O[C@H]1C[C@H](N)[C@@H](O)[C@H](C)O1` [Epirubicin HCl], the figure is 0.0641 ± 0.0026; as for `COc1cccc2c1C(=O)c1c(O)c3c(c(O)c1C2=O)C[C@@](O)(C(C)=O)C[C@@H]3O[C@H]1C[C@H](N)[C@H](O)[C@H](C)O1` [Daunorubicin HCl], 0.0682 ± 0.0026; as for `COc1cccc2c1C(=O)c1c(O)c3c(c(O)c1C2=O)C[C@@](O)(C(=O)CO)C[C@@H]3O[C@H]1C[C@H](N)[C@H](O[C@@H]2CCCCO2)[C@H](C)O1` [Pirarubicin], 0.157 ± 0.078. In the case of `COc1cccc2c1C(=O)c1c(O)c3c(c(O)c1C2=O)C[C@@](O)(C(=O)CO)C[C@@H]3O[C@H]1C[C@H](N)[C@H](O)[C@H](C)O1` [Doxorubicin (Adriamycin)] it was 0.144 ± 0.0086; in that of `O=C(O)c1cc(I)ccc1NC(=O)[C@H](Cc1ccccc1)NCc1ccccc1`, 1.03 ± 0.032. In the case of `C=CC(=O)N1CCC(Oc2cc3c(Nc4ccc(Cl)c(Cl)c4F)ncnc3cc2OC)CC1` [Poziotinib (HM781-36B)] it was 0.933 ± 0.022. Compound `CN(C)CCN1C(=O)c2cccc3cc(N)cc(c23)C1=O` [Amonafide] had a relative cell viability of 1.22 ± 0.09. As for `C=CC(=O)Nc1ccc2ncnc(Nc3ccc(OCc4cccc(F)c4)c(Cl)c3)c2c1`, the figure is 1.41 ± 0.053; as for `NC(=O)Nc1sc(-c2ccc(F)cc2)cc1C(N)=O`, 1.1 ± 0.043; as for `COc1cc(C(=O)NC2CCCNC2)cc(OC)c1OC` (configuration not stated) [Troxipide], 1.07 ± 0.12.

`NC(=O)Nc1cc(-c2cccc(F)c2)sc1C(=O)N[C@H]1CCCNC1` gave a relative cell viability of 0.151 ± 0.016. In the case of `O=C(NO)c1cccc(C(=O)NCCc2ccccc2)c1` it was 1.16 ± 0.059; in that of `COc1cc2ncc(-c3ccccc3)nc2cc1OC` [Tyrphostin AG 1296], 1 ± 0.02.

As to `Nc1nccc2c1ncn2C1C=C(CO)C(O)C1O` (configuration not stated) [3-Deazaneplanocin A (DZNeP)], the relative cell viability was found to be 0.933 ± 0.013. The compound `Cc1nc(C#Cc2ccnc(Cl)c2)c(C)n1-c1ccc(OC(F)(F)F)cc1` yielded a relative cell viability of 1 ± 0.056. In the case of `O=C(/C=C/c1ccc2ccccc2n1)c1ccncc1` it was 0.167 ± 0.0076; in that of `CCOC(=O)n1ccn(C)c1=S` [Carbimazole], 1.02 ± 0.14; in that of `CNc1ncnc2c1ncn2[C@@H]1O[C@H](CO)[C@@H](O)[C@H]1O` [N6-methyladenosine (m6A)], 1.15 ± 0.042.

Turning to `COc1ccc(C[C@H](N)C(=O)N[C@H]2[C@@H](O)[C@H](n3cnc4c(N(C)C)ncnc43)O[C@@H]2CO)cc1` [Puromycin 2HCl], the relative cell viability is 0.0517 ± 0.001.

Turning to `COc1nc(N)nc2c1ncn2[C@@H]1O[C@H](CO)[C@@H](O)[C@@H]1O` [Nelarabine], the relative cell viability came out at 1.1 ± 0.035.

On to `COc1cc(-c2cc(-c3ccc(N4CCNCC4)cc3)cnc2C)cc(OC)c1OC`, for which the relative cell viability was determined as 0.937 ± 0.023. On to `c1cc(-c2cnn3cc(-c4ccc(N5CCNCC5)cc4)cnc23)c2cccnc2c1`, for which the relative cell viability came to 0.142 ± 0.013. In the case of `COc1ccc(-c2cnc3c(-c4cccc5ncccc45)cnn3c2)cc1` it was 1.31 ± 0.03; in that of `CCCNCC(O)COc1ccccc1C(=O)CCc1ccccc1` (configuration not stated) [Propafenone HCl], 0.855 ± 0.07. Regarding `Cc1cc(-c2ccc(CC(=O)Nc3ccc(-c4cccnc4)cc3)cc2)ccn1`, the relative cell viability is 1.268 ± 0.0057. In the case of `CC(C=CC(=O)NO)=CC(C)C(=O)c1ccc(N(C)C)cc1` (configuration not stated) [Trichostatin A (TSA)] it was 0.131 ± 0.019.
